# This is part of a sample that, as a whole, favours compounds with a hit. Of some 79,000 tested, about 15% had one in any assay. A number with no mark means an inactive call. The source made the active and inactive calls. Rule as the data show it: active = growth inhibition above about 70%; inactive = the rest.
# Assay: NCI Yeast Anticancer Drug Screen. Data for the cln2 rad14 strain (AID 165);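 also: 0% = growth equal to vehicle treated cultures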
# Conditions: S. cerevisiae cln2 rad14 strain, at 5.0 µM (retest, dose inferred, filed as 0.5), hits give high values
# Summary of the method: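 Readout is yeast growth inhibition versus vehicle-treated controls, using a strain with cln2 and rad14 alterations exposed to compound.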
row,Compound,growth inhibition
1,CCN(CC)CCOC(=O)C1CCCCC1C(=O)C1CCCCC1 (stereo not given),-2%
2,O=c1c2cc(Br)ccc2ncn1COCc1ccccc1,24%
3,C=C1C(=O)OC2C1CCC(=C)C1CC(O)C(=C)C12 (stereo not given),10%
4,CCC(CC)=NNc1ccc([N+](=O)[O-])cc1,10%
5,CCN(CC)CCNc1ccc(C)c2oc3ccc(O)cc3c(=O)c12,1%
6,CCOC(=O)C[P+](c1ccc(C)cc1)(c1ccc(C)cc1)c1ccc(C)cc1,2%
7,Cc1ccc(C)c(C(=O)/C=C/C(=O)O)c1,15%
8,CCCC/C=C(/CCCCOCOCCOC)[Si](C)(C)C,1%
9,C=C1C2Oc3ccccc3C1N(c1ccccc1)O2 (stereo not given),4%
10,NC(=O)N/N=C1/CC2CCCCC2c2ccccc21 (stereo not given),0%
11,CC(CCN)(CCN)[N+](=O)[O-],-25%
12,COC(=O)/C=C(\NC1CC(OC2C[C@](O)(C(C)=O)Cc3c(O)c4c(c(O)c32)C(=O)c2c(OC)cccc2C4=O)OC(C)C1O)C(=O)OC (stereo not given in full),2%
13,CCOc1ccc(N=Nc2ccccc2)cc1,0%
14,O=C(CNS(=O)(=O)Cc1ccccc1)NCC(=O)NNc1ccccc1,12%
15,CC1(C)c2ccccc2Cc2cc3ccccc3nc21,1%
16,CC(=O)Nc1ccc(C(C)(C)c2ccc(C)cc2)cc1,2%
17,CC[C@]1(O)C[C@H]2[C@@H]3CCc4cc(OC)ccc4[C@H]3CC[C@]2(C)[C@H]1O,-6%
18,CCCCSc1nc2c([nH]1)c(=S)n(C)c(=S)n2C,-5%
19,CN(Cc1cc(C(C)(C)C)cc(Br)c1O)Cc1cc(C(C)(C)C)cc(Br)c1O,-11%
20,Oc1cc2c(cc1C(c1ccc(F)cc1)N1CCCCC1)OCO2 (stereo not given),-4%

row,Compound,growth inhibition
1,CCCCCCCN(CCCCCCC)CC(O)Cc1cc2c(c3ccccc13)CCCC2 (stereo not given),4%
2,Cc1c2ccncc2c(C)c2c1sc1ccccc12,32%
3,c1ccc2c(c1)OCC(CNCCNCC1COc3ccccc3O1)O2 (stereo not given),45%
4,CC(C)(C)c1ccc(Sc2ncnc3ccccc23)cc1,-1%
5,C(#Cc1ccccc1)Sc1ccccc1,6%
6,CCOC(=O)NC(NNc1ccc([N+](=O)[O-])cc1[N+](=O)[O-])(C(F)(F)F)C(F)(F)F,21%
7,O=C1/C(=C/c2cccc(O)c2)COc2ccccc21,9%
8,CNC1=C2NC(=O)/C(C)=C\C=C\C(C)C(O)C(C)C(O)C(C)C(OC(C)=O)C(C)C(OC)/C=C/OC3(C)Oc4c(C)c(O)c(c(c4C3=O)C1=O)C2=O (stereo not given),-4%
9,COc1ccc(Cc2c(-c3ccc(C)cc3)n[nH]c(=O)c2C2C(=O)N(c3ccccc3)N=C2c2ccccc2)cc1 (stereo not given),98% (active)
10,Cc1ccc(Cc2n[nH]c(=O)n2N2C(=O)c3ccccc3C2=O)cc1,9%
11,COc1cc2c(c(C3C(=O)N(C)c4ccc(Br)cc43)c1OC)OCO2 (stereo not given),5%
12,CCCCCCCCC1N(C)CCCN1C,-56%
13,C1=Cc2ccccc2/C1=C/c1ccccc1,-7%
14,COC(=O)c1ccc2ccccc2c1C(=O)c1ccc(F)cc1,11%
15,CCNC(=S)N/N=C(/C)c1cccc(/C(C)=N\NC(=S)NCC)n1,8%
16,c1ccc2c(c1)ccc1ncccc12,2%
17,Cc1nc(N)nn1C,-4%
18,COC(=O)C1=C(C)NC(C)=C(C(=O)OC)C1c1ccc(NCc2ccccc2)c([N+](=O)[O-])c1,0%
19,CCc1ccccc1NC(=O)C(C#N)C1=C(Cl)C(=O)c2ccccc2C1=O (stereo not given),20%
20,O=C(O)c1ccc2ccccc2c1C(=O)c1cccc2ccccc12,7%

# Same assay, conditions: S. cerevisiae cln2 rad14 strain, at 50.0 µM (retest, dose inferred, filed as 5.0), hits give high values
row,Compound,growth inhibition
1,CCN(CC)CCOC(=O)C1CCCCC1C(=O)C1CCCCC1 (stereo not given),8%
2,O=c1c2cc(Br)ccc2ncn1COCc1ccccc1,-12%
3,C=C1C(=O)OC2C1CCC(=C)C1CC(O)C(=C)C12 (stereo not given),39%
4,CCC(CC)=NNc1ccc([N+](=O)[O-])cc1,94% (active)
5,CCN(CC)CCNc1ccc(C)c2oc3ccc(O)cc3c(=O)c12,22%
6,CCOC(=O)C[P+](c1ccc(C)cc1)(c1ccc(C)cc1)c1ccc(C)cc1,82% (active)
7,Cc1ccc(C)c(C(=O)/C=C/C(=O)O)c1,99% (active)
8,CCCC/C=C(/CCCCOCOCCOC)[Si](C)(C)C,-15%
9,C=C1C2Oc3ccccc3C1N(c1ccccc1)O2 (stereo not given),24%
10,NC(=O)N/N=C1/CC2CCCCC2c2ccccc21 (stereo not given),69%
11,CC(CCN)(CCN)[N+](=O)[O-],-2%
12,COC(=O)/C=C(\NC1CC(OC2C[C@](O)(C(C)=O)Cc3c(O)c4c(c(O)c32)C(=O)c2c(OC)cccc2C4=O)OC(C)C1O)C(=O)OC (stereo not given in full),96% (active)
13,CCOc1ccc(N=Nc2ccccc2)cc1,-27%
14,O=C(CNS(=O)(=O)Cc1ccccc1)NCC(=O)NNc1ccccc1,40%
15,CC1(C)c2ccccc2Cc2cc3ccccc3nc21,95% (active)
16,CC(=O)Nc1ccc(C(C)(C)c2ccc(C)cc2)cc1,96% (active)
17,CC[C@]1(O)C[C@H]2[C@@H]3CCc4cc(OC)ccc4[C@H]3CC[C@]2(C)[C@H]1O,87% (active)
18,CCCCSc1nc2c([nH]1)c(=S)n(C)c(=S)n2C,85% (active)
19,CN(Cc1cc(C(C)(C)C)cc(Br)c1O)Cc1cc(C(C)(C)C)cc(Br)c1O,87% (active)
20,Oc1cc2c(cc1C(c1ccc(F)cc1)N1CCCCC1)OCO2 (stereo not given),39%

row,Compound,growth inhibition
1,CCCCCCCN(CCCCCCC)CC(O)Cc1cc2c(c3ccccc13)CCCC2 (stereo not given),97% (active)
2,Cc1c2ccncc2c(C)c2c1sc1ccccc12,95% (active)
3,c1ccc2c(c1)OCC(CNCCNCC1COc3ccccc3O1)O2 (stereo not given),63%
4,CC(C)(C)c1ccc(Sc2ncnc3ccccc23)cc1,81% (active)
5,C(#Cc1ccccc1)Sc1ccccc1,6%
6,CCOC(=O)NC(NNc1ccc([N+](=O)[O-])cc1[N+](=O)[O-])(C(F)(F)F)C(F)(F)F,98% (active)
7,O=C1/C(=C/c2cccc(O)c2)COc2ccccc21,95% (active)
8,CNC1=C2NC(=O)/C(C)=C\C=C\C(C)C(O)C(C)C(O)C(C)C(OC(C)=O)C(C)C(OC)/C=C/OC3(C)Oc4c(C)c(O)c(c(c4C3=O)C1=O)C2=O (stereo not given),59%
9,COc1ccc(Cc2c(-c3ccc(C)cc3)n[nH]c(=O)c2C2C(=O)N(c3ccccc3)N=C2c2ccccc2)cc1 (stereo not given),97% (active)
10,Cc1ccc(Cc2n[nH]c(=O)n2N2C(=O)c3ccccc3C2=O)cc1,17%
11,COc1cc2c(c(C3C(=O)N(C)c4ccc(Br)cc43)c1OC)OCO2 (stereo not given),12%
12,CCCCCCCCC1N(C)CCCN1C,98% (active)
13,C1=Cc2ccccc2/C1=C/c1ccccc1,56%
14,COC(=O)c1ccc2ccccc2c1C(=O)c1ccc(F)cc1,90% (active)
15,CCNC(=S)N/N=C(/C)c1cccc(/C(C)=N\NC(=S)NCC)n1,6%
16,c1ccc2c(c1)ccc1ncccc12,10%
17,Cc1nc(N)nn1C,0%
18,COC(=O)C1=C(C)NC(C)=C(C(=O)OC)C1c1ccc(NCc2ccccc2)c([N+](=O)[O-])c1,74% (active)
19,CCc1ccccc1NC(=O)C(C#N)C1=C(Cl)C(=O)c2ccccc2C1=O (stereo not given),98% (active)
20,O=C(O)c1ccc2ccccc2c1C(=O)c1cccc2ccccc12,9%
